PubChem BioAssay (NCI)
Values joined by “and” are separate entries in the source; they are usually repeats but may differ in a detail not shown here. Identical values can stand only once. This is part of a sample that, as a whole, favours compounds with a hit. Of some 83,000 tested, about 20% had one in any assay.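 Interpretation: 100, growth as untreated; towards 0, rising growth inhibition; 0, no net growth; 0 to -100, cell death. Compounds scoring below 10 were considered active.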 Values without a mark were called inactive. Active and inactive are the calls of the source.

Each compound was assayed on MDA-MB-468 breast (assay: NCI-60 one-dose screen, 48 h (100 = growth as untreated, 0 = no growth, -100 = all killed)). Details: 10 µM unless noted.

| SMILES | growth |
| --- | --- |
| COc1ccc(C(=O)/C=C/c2ccccc2)cc1S(N)(=O)=O | 66.1% |
| O=C(NC1CCCCCC1)c1ccc2c(=O)n3c(nc2c1)CCCCC3 | 81.2% |
| Nc1ncc(-c2ccc3ncnc(Nc4cncc(Cl)c4)c3c2)cn1 | 7.6% (active) |
| CCOC(=O)c1cc(C(=O)c2ccc(F)cc2F)n2ccccc12 | 102% |
| COc1ccc2[nH]cc(-c3nc(-c4c[nH]c5ccncc45)cs3)c2c1 | -33.9% (active) |
| Cn1c2ccc(Br)cc2c2c3c(c4c5cc(F)ccc5oc4c21)C(=O)N(O)C3=O | 108% |
| CCN(CC)CCN1C(=O)c2c(c3c4cccnc4[nH]c3c3ccc4ccccc4c23)C1=O | 63.3% |
| Cc1cc(N2CCCC2)nc(N(CCCNc2ccnc3cc(Cl)ccc23)Cc2ccc3c(c2)OCO3)n1 | -47.4% (active) |
| Cc1ccc(NC(=O)Nc2cccnc2)cc1NC(=O)Nc1cccnc1 | 71% |
| COc1cc2c(cc1OC)C1(C)N(CC2)C(=O)OC1(C)C (stereo not given) | 93.1% |
| COc1ccc(C(=O)Nc2cccc(C3CC(=O)c4c(cc(OC)c(OC)c4OC)O3)c2)cc1 (stereo not given) | -2.79% (active) |
| Clc1nccc2c(-c3csc(-c4c[nH]c5ccccc45)n3)c[nH]c12 | 29.2% |
| CC(C)CCN(CCC(C)C)CC(=O)Nc1ccc(S(=O)(=O)c2ccc(NC(=O)CN(CCC(C)C)CCC(C)C)cc2)cc1 | 46.5% |
| O=C1Nc2ccc(Br)cc2C1=N/C=c1\[nH]c(=O)/c(=C/c2ccc(Cl)cc2)s1 | 86.6% |
| Cc1ccc2cccc([N+](=O)[O-])c2n1 | 107% and 100% |
| O=CNc1ccc2c(c1)Cc1cc([N+](=O)[O-])ccc1-2 | -29.6% (active) |
| CCCCCCCCCCCCCC[N+](C)(C)CCCCCCCCCCCCCC | 21.4% |
| COc1ccc(N(C)c2nc(N)nc3sc4c(c23)CCCC4)cc1 | 19.4% |
| C#CCOC(=O)C(N)CSSCC(N)C(=O)O (stereo not given) | 109% |
| O=C(Nc1ccc(Cl)cc1)Nc1nc2ccc([N+](=O)[O-])cc2s1 | -36.7% (active) |

| SMILES | growth |
| --- | --- |
| O=[N+]([O-])c1ccc(NCSc2ccc(Cl)cc2)cc1 | 98.6% |
| COc1ccccc1-n1cnc(N)c1C(=O)c1cc(OC)c(OC)c(OC)c1 | 39.3% |
| COc1cc(/C=C/C(=O)Nc2cccnc2Nc2cc(OC)c(OC)c(OC)c2)cc(OC)c1OC | 99.8% |
| C=C(C)[C@@H]1CC[C@]2(C(=O)N[C@@H](Cc3ccccc3)C(=O)OC)CC[C@]3(C)[C@H](CC[C@@H]4[C@@]5(C)CCC(=O)C(C)(C)[C@@H]5CC[C@]43C)[C@@H]12 | 84.2% |
| COc1cccc(C2=NN3C(C2)c2ccccc2OC3c2ccc(/C=C3\SC(=O)NC3=O)cc2)c1 (stereo not given) | 102% |
| CCOC(=O)c1c(NC(=S)Nc2ccc([N+](=O)[O-])cc2)sc2c1CCCCC2 | 71.2% |
| CSCCC1NC(=O)C(C(C)=Nc2ccccc2)=C1O (stereo not given) | 109% |
| C[C@]12CCc3nc(Nc4ccc(O)cc4)sc3C1=CC[C@@H]1[C@@H]2CC[C@]2(C)/C(=N/NC(N)=S)CC[C@@H]12 | -58.2% (active) |
| CC(=O)c1nc2ccccc2n1CCNC(N)=O | 60.8% |
| CCCCCCCCCCCCCCCCCCOc1ccccc1CC(=O)NCC[N+](C)(C)C | 19% |
| FC(F)c1nc2ccccc2n1-c1nc(N2CCOCC2)nc(N2CCOCC2)n1 | -43.2% (active) |
| CCN(CCO)CCCOc1ccc2c(Nc3cc(CC(=O)Nc4cccc(F)c4)[nH]n3)ncnc2c1 | 36.7% |
| CCCCNC(=O)Oc1ccc(/C(=C(\C)c2ccc(Cl)cc2)c2ccc(OCCN(CC)CC)cc2)cc1 | 71.8% |
| CN1CCN(Cc2ccc(NC(=O)c3cncc(C#Cc4c(N)ncc5cc(F)ccc45)c3)cc2C(F)(F)F)CC1 | 55.6% |
| Nc1c2c(nc3ccc(Br)cc13)CC(c1ccccc1)CC2=O (stereo not given) | -4.68% (active) |
| C=C[Si](OC(C)=O)(OC(C)=O)OC(C)=O | 109% |
| CCOC(=O)C1=C(N)Oc2c(sc3c(C)cccc23)C1c1ccc(F)cc1 (stereo not given) | 6.58% (active) |
| Cc1nc(-c2ccccc2)sc1CC#N | 104% |
| Cc1nc2ncccc2nc1Nc1ccc(S(=O)(=O)Nc2cncs2)cc1 | 97.7% |
| O=[N+]([O-])c1ccc(S(=O)(=O)OCCCCOS(=O)(=O)c2ccc([N+](=O)[O-])cc2)cc1 | 92.2% |
